# JMJD2A Tudor: qHTS Assay for Inhibitors of JMJD2A-Tudor Domain. Potency, µM (titrated, usually from 114 µM), without a hit: top-dose activity change, negative = inhibition, actives largely listed as inhibitors. hit rate 4.4% among 390,000. AlphaScreen JMJD2A-Tudor / H3K4me3 peptide binding. AID 504339, 2011. Lysine-specific demethylase 4A (Homo sapiens), O75164; note: potency is the fitted concentration of half-maximal effect; % is set by controls: 0 for no effect and ±100 for the full control effect; nearly all actives have a fitted effect of over 50% in size
# PLK1 PBD inh: qHTS for Inhibitors of PLK1-PDB (polo-like kinase 1 - polo-box domain): Primary Screen; Serine/threonine-protein kinase PLK1 (Homo sapiens), P53350; Plk1 PBD binding of FITC phosphopeptide, fluorescence polarization; Potency, µM, for the others: max response, negative = inhibition, usual class: inhibitors; hit rate 2.8% among 360,000; note: potency is the fitted concentration of half-maximal effect; series mostly up to about 57 µM; % is set by controls: 0 for no effect and ±100 for the full control effect; nearly all actives have a fitted effect of over 65% in size
# BAZ2B inh: qHTS Assay for Inhibitors of BAZ2B; AlphaScreen BAZ2B-H3K14Ac peptide displacement; hit rate 4.4% among 360,000; Potency, µM (series often up to 114 µM), for inactives: at the top dose activity change, negative = inhibition, most hits filed as inhibitors; note: potency is the fitted concentration of half-maximal effect; % is set by controls: 0 for no effect and ±100 for the full control effect; nearly all actives have a fitted effect of over 60% in size
#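 Complex of BAZ2B and biotin-H3K14Ac (50 nM apiece) forms over 30 min at RT, then faces library compounds up to 110 uM for another 30 min; AlphaScreen beads added, 20 min dark incubation, luminescence read.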
# G9a block: qHTS Assay for Inhibitors of Histone Lysine Methyltransferase G9a. hit rate 8.8% among 350,000. AID 504332, 2011. Potency, µM (series often up to 102 µM), for the others: top-dose activity, negative = inhibition, actives largely listed as inhibitors. G9a H3K9 monomethylation, AlphaScreen, 2 h. Histone-lysine N-methyltransferase EHMT2 (Homo sapiens), Q96KQ7; note: potency is the fitted concentration of half-maximal effect; % is set by controls: 0 for no effect and ±100 for the full control effect; nearly all actives have a fitted effect of over 75% in size
#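 Methyltransferase reactions run at room temperature for 2 h (20 nM enzyme, 500 nM biotin-H3K9 peptide, 20 uM SAM) after a 15 min compound preincubation; product detected by AlphaScreen beads and anti-H3K9me1 antibody.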
# HP1b chromo inh: HTS for Inhibitors of HP1-beta Chromodomain Interactions with Methylated Histone Tails; Potency, µM (top dose mostly 114 µM), without a hit: at the highest dose activity change, negative = inhibition, usual class: inhibitors; hit rate 0.56% among 390,000; AID 540317, 2011; AlphaScreen HP1-beta / biotin-H3K9me3 peptide binding; note: potency is the fitted concentration of half-maximal effect; nearly all actives have a fitted effect of over 70% in size
# Target sequence (P83916 whole entry, looked up): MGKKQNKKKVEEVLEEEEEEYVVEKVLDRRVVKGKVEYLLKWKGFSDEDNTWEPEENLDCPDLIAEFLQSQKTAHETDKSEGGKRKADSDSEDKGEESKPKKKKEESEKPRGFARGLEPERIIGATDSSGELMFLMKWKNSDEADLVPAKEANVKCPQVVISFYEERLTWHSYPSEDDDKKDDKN
#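 HP1-beta protein (50 nM final) preincubated 30 min at room temperature with biotinylated H3(1-18)K9me3 peptide (50 nM) in PBS pH 7.4, 0.01% Tween-20, then compound added for 30 min. AlphaScreen streptavidin donor/nickel chelate acceptor beads (10 ug/mL final), 30 min dark, luminescence read.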
# PI5P4K alpha inh: qHTS for Inhibitors of phosphatidylinositol 5-phosphate 4-kinase (PI5P4K); Phosphatidylinositol 5-phosphate 4-kinase type-2 alpha (Homo sapiens), P48426; PI5P4Kalpha enzyme, ADP-Glo luminescence, 60 min; hits give low values; max response, %; hit rate 1.2% among 330,000; AID 652105, 2013; active = max response of -50% or lower; inconclusive = between -30% and -50%; inactive = -30% or higher; note: value at the top dose of about 77 µM; % is set by controls: 0 for no effect and ±100 for the full control effect
# Target sequence (P48426 whole entry, looked up): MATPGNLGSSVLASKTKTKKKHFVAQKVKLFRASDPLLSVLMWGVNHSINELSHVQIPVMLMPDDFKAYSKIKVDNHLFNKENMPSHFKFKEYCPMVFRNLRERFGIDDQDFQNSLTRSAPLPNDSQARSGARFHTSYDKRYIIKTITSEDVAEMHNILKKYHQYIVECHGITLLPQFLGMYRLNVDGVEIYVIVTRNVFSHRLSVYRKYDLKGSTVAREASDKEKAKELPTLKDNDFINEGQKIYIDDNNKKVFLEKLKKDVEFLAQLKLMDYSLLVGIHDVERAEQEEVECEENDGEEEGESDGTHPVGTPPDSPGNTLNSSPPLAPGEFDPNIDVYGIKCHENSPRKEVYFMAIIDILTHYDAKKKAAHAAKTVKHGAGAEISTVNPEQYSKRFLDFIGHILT
#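 ADP-Glo luminescence end-point read after a 60 min room-temperature kinase reaction of PI5P4Kalpha plus substrate, initiated with ATP at 5 microM final. Buffer: 0.038 M HEPES pH 7.4, EGTA, 0.1% CHAPS, 5% DMSO.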
# * hit, by the source's call; ? = inconclusive; · = no result shown; [ ] = another dose, or the depositor's remark. Only some compounds are listed: those with a hit (about 12% of all), similar ones and a draw of the others. Unless noted, calls come from the whole dose curve; as a rule, active = well fitted curve in the direction sought with a large enough effect; inconclusive = small, poorly fitted or top-dose-only effect, or another doubt; inactive = no such curve, though single readings can be large; an effect the other way counts as inactive or inconclusive.
SMILES,JMJD2A Tudor,PLK1 PBD inh,BAZ2B inh,G9a block,HP1b chromo inh,PI5P4K alpha inh
CCOC(=O)c1c(C)[nH]c(C)c1S(=O)(=O)N1CCC(C(=O)N2CCN(c3cccc(C)c3)C(C)C2)CC1 (configuration not stated),?,·,79.4µM*,-28.2%[59 µM],15.0%,·
COCCCNC(=S)Nc1ccc(C)cc1,4.0%,3.5%,-0.6%,4.3%,14.1%,2.4
COC(=O)c1[nH]c2cc(OC)c(OC)cc2c1/C=N/Nc1ccccc1,-6.0%,7.5%,-10.3%,35.5µM*,30.3%,5.3
COc1ccccc1C1C2=C(N=c3s/c(=C/c4cccc(OCC(=O)O)c4)c(=O)n31)c1ccccc1CC2 (configuration not stated),35.5µM*,?,50.1µM*,14.1µM*,?,?
CC[N+](CC)(CC)CCOc1ccc(/C=C/c2ccccc2)cc1,?,0.3%,56.2µM*,8.9%[59 µM],12.9%,-6.9
COC(=O)c1nnn(CC(=O)Nc2cc(F)ccc2F)c1C(=O)OC,-15.8%,·,40.9%,45.9%[59 µM],66.7%,·
COc1ccc(CCNCC2C(Oc3ccc(Cl)cc3)C(=O)N2c2ccccc2C)cc1OC (configuration not stated),?,-9.9%,?,44.7µM*,5.7%,11.4
CC(C)(CN1CCCCC1)NS(=O)(=O)c1ccc(Cl)cc1,-10.2%,-7.8%,5.0%,-18.0%[59 µM],0.7%,-2.6
O=C(O)Cc1ccc(O)c(O)c1,56.2µM*,-8.3%,-8.2%,0.238µM*,?,-8.0
Cc1ccc(C(=O)CSc2nc(N)cc(=O)[nH]2)cc1,-17.2%,-12.9%,-5.6%,17.2%[59 µM],25.9%,·
COC(=O)c1ccc(-n2nnnc2SC)cc1,-9.0%,21.2µM*,9.0%,10µM*,-11.4%,·
CCN(CC)C(=O)C1=C(C)N(Cc2ccc(OC)cc2)C(=O)C(CC(=O)NCCCN(C)C)C1 (configuration not stated),·,3.0%,·,·,·,7.3
Cc1cccc(C)c1N1C(=O)[C@@H]2C(c3ccccc3Cl)=NO[C@@H]2C1=O,-10.1%,-7.6%,-1.7%,50.1µM*,5.5%,-1.6
CCCN(CC1CC1)C(=O)CSc1ncnc2sccc12,-6.8%,-5.8%,1.8%,39.8µM*,55.1%,-1.5
COc1cccc(-n2c(C)cc(/C=C3/C(=N)N4C(=NC3=O)SN=C4S(C)(=O)=O)c2C)c1,?,18.9µM*,56.2µM*,44.7µM*,-10.6%,-63.3*
CCCc1nnc(NC(=O)c2ccc([N+](=O)[O-])cc2)s1,-7.3%,4.0%,7.6%,4.1%[59 µM],28.5%,0.7
Cc1cc(N2CCN(C(=O)c3ccco3)CC2)c2ccccc2n1,-13.7%,-25.1%,-13.9%,?,32.8%,0.2
COCc1ccc(C(=O)N2CCCC(C(=O)c3ccc(Cl)cc3C)C2)o1 (configuration not stated),?,18.9µM*,-12.5%,-8.9%[0.501 µM],6.5%,-1.1
O=C(/C=C/c1ccccc1Cl)c1ccccc(=O)c1O,?,26.7µM*,56.2µM*,31.6µM*,?,-28.9
O=C(N/N=C/c1ccc([N+](=O)[O-])o1)c1sc2ccccc2c1Cl,?,-15.4%,?,-4.6%[12.7 µM],19.6%,-62.0*
O=C1ON=C(c2ccccc2)/C1=C/c1ccc(OS(=O)(=O)c2ccccc2)cc1,79.4µM*,5.97µM*,50.1µM*,8.91µM*,?,-69.0*
Cc1oc(-c2cccc(Cl)c2)nc1CN1CCC(C(=O)NC(C)c2ccccc2)CC1 (configuration not stated),-15.2%,·,-25.6%,-2.9%[59 µM],22.9%,·
CCN(CC)c1ccc(NC(=O)CSc2n[nH]c(-c3ccco3)n2)cc1,?,-0.4%,39.8µM*,4.47µM*,-34.9%,0.0
CC1CC(C)CN(C(=O)CSC2=Nc3ccccc3C3=NC(Cc4c[nH]c5ccccc45)C(=O)N23)C1 (configuration not stated),-3.2%,7.2%,-1.2%,?,105.1%,0.8
Cc1ccc(S(=O)(=O)N(CC(=O)N2CCOCC2)CC(=O)N2CCOCC2)cc1,-2.9%,-0.1%,8.4%,0.6%[59 µM],27.5%,-2.1
SMILES,JMJD2A Tudor,PLK1 PBD inh,BAZ2B inh,G9a block,HP1b chromo inh,PI5P4K alpha inh
NC(=O)N/N=C/c1c(F)cccc1F,-16.8%,-6.7%,-7.8%,-0.8%[59 µM],24.4%,0.9
CCN(CC)S(=O)(=O)c1ccc(C)c(NC(=S)N2CCN(C/C=C/c3ccccc3)CC2)c1,-34.7%,-26.6%,?,35.5µM*,15.5%,-2.6
COc1cc(/C=C2\SC(=O)N(c3ccc(O)cc3)C2=O)cc(OC)c1OC,-7.0%,-2.5%,-7.0%,11.8%[12.7 µM],25.4%,-0.6
Cc1nnnn1/C(=C\c1ccccc1)C(=O)OCC(=O)NC(C)(C)C,-7.6%,-9.7%,-3.4%,12.0%[59 µM],30.7%,3.1
COc1cc(C2N(c3cc(C)on3)C(=O)C3CCCN32)cc(OC)c1OC (configuration not stated),?,0.4%,3.5%,-13.3%[59 µM],-0.8%,·
COc1ccc(CN(Cc2ccccc2)C(=O)Nc2ccccc2)cc1COc1ccc(NC(C)=O)cc1,?,·,·,·,16.9%,·
CS(=O)(=O)Nc1ccc(Cc2ccc(NS(C)(=O)=O)cc2)cc1,7.1%,-7.0%,1.1%,-22.5%[12.7 µM],31.2%,-5.0
Cc1ccc(NS(=O)(=O)c2ccc3c(c2)CCC(=O)N3)cc1F,-26.2%,·,·,·,·,·
COc1ccccc1C(=O)NC1(C(F)(F)F)C(=O)NC(C)=C1C#N (configuration not stated),-17.9%,·,2.5%,-1.3%[59 µM],26.2%,·
O=C(CCNc1ccccc1)c1cccc([N+](=O)[O-])c1,?,?,?,17.8µM*,-0.1%,·
Cc1cc(C(=O)NNC(=O)CCN2CCN(c3ccccc3)CC2)c2ccccc2n1,-11.7%,-6.1%,-5.7%,6.1%,20.7%,-2.6
Cc1ccc(Cn2cc(S(=O)(=O)c3ccc(C(C)C)cc3)c(=O)c3cc4c(cc32)OCO4)cc1,-30.8%,-10.2%,-0.8%,44.7µM*,8.7%,3.2
COc1cccc2cc(C(=O)C3=C(O)C(=O)N(CCCN(C)C)C3c3ccncc3)oc12 (configuration not stated),·,·,-7.4%,?,·,·

# Bioassay records from PubChem BioAssay.
